Screens as filed in PubChem BioAssay.
Sfp inh: qHTS Assay for Inhibitors of Bacillus subtilis Sfp phosphopantetheinyl transferase (PPTase); 4'-phosphopantetheinyl transferase ffp (Bacillus subtilis), Q9F4F7; Biochemical Sfp PPTase activity, qHTS; Potency, µM, without a hit: largest response in the series, negative = inhibition, most hits filed as inhibitors; hit rate 3.5% among 310,000;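 also: the enzyme is Sfp with the accession as filed and its product quenches rhodamine fluorescence; 0% = enzyme reaction without inhibitor and -100% = no enzyme wells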
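Reaction rates are the 30-min fluorescence difference (ex 525, em 598 nm) in wells containing 15 nM Sfp, 5 uM rhodamine-CoA and 12.5 uM BHQ-2-YbbR at pH 7.6 with 10 mM MgCl2.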
PLK1 PBD block: qHTS for Inhibitors of PLK1-PDB (polo-like kinase 1 - polo-box domain): Primary Screen; Serine/threonine-protein kinase PLK1 (Homo sapiens), P53350; AID 720504, 2013; Potency, µM, inactives show max response, negative = inhibition, most hits filed as inhibitors; Plk1 PBD binding of FITC phosphopeptide, fluorescence polarization; hit rate 2.8% among 360,000; also: series mostly up to about 57 µM; nearly all actives have a fitted effect of over 65% in size
VP16 counter: VP16 counterscreen qHTS for inhibitors of ROR gamma transcriptional activity; Drosophila S2 Gal4-VP16 UAS-luciferase, luminescence, 20 h; Potency, µM (highest dose often 53.6 µM), for the others: top-dose activity, negative = inhibition, usual class: inhibitors; hit rate 3.5% among 310,000; AID 2546, 2010;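 also: Gal4-VP16 expression switched on by copper sulfate through the metallothionein promoter; nearly all actives have a fitted effect of over 50% in size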
ALDH1A1 block: qHTS Assay for Inhibitors of Aldehyde Dehydrogenase 1 (ALDH1A1); Aldehyde dehydrogenase 1A1 (Homo sapiens), P00352; Purified ALDH1A1, NADH fluorescence, propionaldehyde substrate; Potency, µM (series often up to 75.3 µM), for inactives: at the highest dose activity, negative = inhibition, most hits filed as inhibitors; hit rate 7.3% among 220,000; active = well fitted inhibition curve with a large enough effect, not every such curve was filed as active; inconclusive = small, poorly fitted or top-dose-only effect, or another doubt; inactive = no such curve, though single readings can be large or run the other way;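 also: plate controls were no enzyme wells and a reference inhibitor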
Target sequence (P00352 whole entry, looked up): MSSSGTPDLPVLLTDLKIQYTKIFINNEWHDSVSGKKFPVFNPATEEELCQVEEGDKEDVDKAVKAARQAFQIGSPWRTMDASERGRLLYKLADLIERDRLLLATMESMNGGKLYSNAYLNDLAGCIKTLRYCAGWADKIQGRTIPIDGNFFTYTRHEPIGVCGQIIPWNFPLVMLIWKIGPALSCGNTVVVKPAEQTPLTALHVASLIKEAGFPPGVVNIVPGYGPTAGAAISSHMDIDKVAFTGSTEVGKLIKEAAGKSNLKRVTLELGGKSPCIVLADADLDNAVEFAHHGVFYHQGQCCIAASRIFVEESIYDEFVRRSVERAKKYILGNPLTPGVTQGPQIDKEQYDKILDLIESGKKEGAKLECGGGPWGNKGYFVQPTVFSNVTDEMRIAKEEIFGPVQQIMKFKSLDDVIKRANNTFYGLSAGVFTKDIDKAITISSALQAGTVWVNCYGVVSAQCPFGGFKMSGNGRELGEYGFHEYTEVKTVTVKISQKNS
RORg inh: qHTS for inhibitors of ROR gamma transcriptional activity; Drosophila S2 Gal4-RORgamma UAS-luciferase reporter, 20 h; Potency, µM (series often up to 53.6 µM), for the others: top-dose activity change, negative = inhibition, actives largely listed as inhibitors; AID 2551, 2010; hit rate 5.4% among 310,000; Nuclear receptor ROR-gamma (Mus musculus), P51450; also: nearly all actives have a fitted effect of over 60% in size
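In this cell-based reporter format, copper sulfate (700 uM final) drives Gal4–ROR gamma fusion expression from a metallothionein promoter in Drosophila Schneider cells; compounds preincubated 1 hr, reporter read after 20 hr at ambient temperature.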
* = called active by the depositor; u = inconclusive; x = no result shown; ! = a repeat was not active; [ ] = dose if it differs, or a comment. Most compounds without a hit are left out; they make up all but 12% or so of the library. Unless noted, calls follow the shape of the dose curve; as a rule, active = well fitted curve in the direction sought with a large enough effect; inconclusive = small, poorly fitted or top-dose-only effect, or another doubt; inactive = no such curve, though single readings can be large; an effect the other way counts as inactive or inconclusive. Unless noted, % is scaled to controls: 0 for no effect and ±100 for the full control effect; potency is read from the fitted curve at half-maximal effect.

SMILES | Sfp inh | PLK1 PBD block | VP16 counter | ALDH1A1 block | RORg inh
COc1ccccc1/C=N/NC(=O)c1ccc(=O)n(C)c1 | 14% | -8% | 8% | -8% | -26%
Brc1cccc(-c2nnc(SCc3nc4ccccc4[nH]3)o2)c1 | -8% | -3% | -17% | 4% | 11µM*
C=CCc1cccc(/C=N/NC(=O)CNc2ccccc2OC)c1O | 21% | -5% | -2% | -8% | 1.3µM*
Cc1ccc(NC(=O)C(=O)NCCOc2ccc(Cl)cc2)c(C)c1 | 1% | 3% | -17% | 20% | -7%
Cc1cccc(C(=O)N/C(=C/c2ccco2)C(=O)N2CCCCCC2)c1 | 50µM* | 1% | -10% | x | -15%
CC(=O)c1sc(C(=O)O)c(-c2ccco2)c1-c1ccco1 | 18µM* | u | 1% | 3% | 6%
Cc1ccc(-n2c(-c3ccco3)n[nH]c2=S)cc1 | 79µM* | -7% | u | -16% | 11µM*
CCOC(=O)CC(C(=O)OCC)C1CCCCC1=O (configuration not stated) | 23% | x | -6% | -7% | -11%
c1ccc(CCc2nn3c(Cc4ccccc4)nnc3s2)cc1 | 22µM* | 11µM* | u | 8.9µM* | 29%
CCN=C1S/C(=C\c2ccc(O)c(OCC)c2)C(=O)N1CC | 6% | 14% | -3% | u | -8%
CC(NCCCSc1ccccc1)C(O)c1ccc(O)cc1 (configuration not stated) | x | 3% | x | x | x
COc1ccccc1/C=N/NC(=O)COCC(=O)N/N=C/c1ccccc1OC | -12% | -9% | -5% | -10% | -3%
O=C(CSc1nc(CCC2CCCC2)nc2ccccc12)NCc1ccc2c(c1)OCO2 | 6% | -9% | u | 0% | 16µM*
Cc1ccc(NC(=O)c2ccc(NCCN)c([N+](=O)[O-])c2)cc1 | u | -3% | -28% | u | 6.3µM*
Cc1noc(C)c1C(=O)N1CCC2(CC1)CCN(c1ccccn1)CC2 | 13% | x | 2% | u | -28%
CCCCN(C(C)=O)c1ccc(S(=O)(=O)NC2=NCCCCC2)cc1NC(C)=O | x | -9% | x | x | x
Cc1cc2nc(-c3ccc(F)cc3)c(Cc3cccc(Cl)c3)n2c(C)c1Br | x | -17% | x | x | x
CCN1CCN(C(=O)CN(C)S(=O)(=O)c2ccc(OC)c(C)c2)CC1 | 18% | 1% | 3% | -6% | -20%
NC(C(=O)O)C(O)c1ccc(O)c(O)c1 (configuration not stated) | 45µM* | x | 2% | x | -7%[10 µM]
COC(=O)N1CCC[C@@]2(CCN(Cc3cc(C(F)(F)F)cc(C(F)(F)F)c3)C2)C1 | 16% | x | -7% | 12% | 13%
O=C(O)c1ccc2c(c1)C(=O)N([C@H](Cc1ccc(-c3ccccc3)cc1)C(=O)O)C2=O | 16% | x | 4% | x | 1%
Cc1ccc(-n2nc(-c3cccnc3)cc2C(=O)N2CCOCC2)c(C)c1 | -3% | u | 15% | -11% | -24%
COc1cccc(-c2nn3c(-c4ccccn4)nnc3s2)c1 | -11% | -8% | 0% | 0% | 18%
CC(=NNC(=O)c1cccc(S(=O)(=O)N2CCCC2)c1)c1ccccc1 | x | 0% | x | x | x
CC1=NN(c2ccc(Cl)c(C(=O)O)c2)C(=O)/C1=C\c1ccc(-c2ccc(C(=O)O)cc2)o1 | -11% | 8.4µM* | -5% | 26% | -7%
SMILES | Sfp inh | PLK1 PBD block | VP16 counter | ALDH1A1 block | RORg inh
Cc1sc2ncnc(SCC(=O)NNC(=O)c3ccco3)c2c1C | -17% | -4% | -4% | -8% | u
COc1cc(-c2onc3ccc(Br)cc23)cc(OC)c1OC | 50µM* | -7% | 7% | u | -6%
Cc1nc(SCC(=O)O)n[nH]1 | 7% | 3% | 4% | 2% | 16%
CC1(C)Oc2ccc(C#N)cc2[C@@H](OC2=CC(=O)CC2)[C@@H]1O | 20% | x | x | 2% | x
COc1ccc(C(O)c2nc(-c3cnn(C)c3)cs2)cc1 (configuration not stated) | x | -2% | x | x | x
CCn1cc(-c2cc(C(=O)O)c3ccccc3n2)c(C)n1 | 28% | -2% | -26% | u | u
COCCCn1c(SCC(=O)NC2CCCC2)nnc1-c1ccco1 | -12% | -3% | 4% | 13µM* | 7%
Cc1ccc(-c2nc3ccccc3c(=O)n2NC(=S)N(C)C)cc1 | 22µM* | 27µM* | -3% | u | 21%
CCCCC[C@H](O)/C=C/[C@H]1C=CC(=O)[C@@H]1C/C=C\CCCC(=O)O | 56µM*! | x | u | 40µM*! | u
CN1CC(O)C2=CC(=O)C(=O)C=C21 (configuration not stated) | 5.6µM* | x | x | -13% | x
COc1ccc(CNc2ncnc3sccc23)cc1OC | 6% | -1% | 11µM* | x | u
Oc1cccc(CN2CCCCC2)c1 | 0% | -5% | -24% | 4% | 3%
COc1ccc(/C=C/C(=O)NC(=S)N2CCN(c3ccccn3)CC2)cc1 | 15% | -10% | 13µM* | x | 2.5µM*
O=[N+]([O-])c1cccc(/C=N/Nc2nnc(-c3ccccc3)c(-c3ccccc3)n2)c1 | 9% | -10% | -2% | -3% | -35%
COc1cccc(CS(=O)(=O)c2nnnn2-c2ccc(F)cc2Br)c1 | -3% | x | 5% | u | -1%
Nc1nc2c(ncn2C2OC(COC(=O)c3ccccc3)C(OC(=O)c3ccccc3)C2OC(=O)c2ccccc2)c(=O)[nH]1 (configuration not stated) | -22% | x | -13% | 2% | -10%
COc1cc([C@H]2OC[C@H]3[C@@H]2CO[C@@H]3c2ccc(O[C@H]3O[C@H](CO)[C@@H](O)[C@H](O)[C@H]3O)c(OC)c2)ccc1O[C@@H]1O[C@H](CO)[C@@H](O)[C@H](O)[C@H]1O | x | -15% | x | x | x
O=C(CN1CCOCC1)N1CCN(c2nnc(-c3ccccc3)c3ccccc23)CC1 | 17% | -6% | -2% | 13µM* | -2%
Cc1cnc(C(=O)Nc2cccc3ncccc23)cn1 | -8% | -3% | 4% | u | 8%
O=C(Oc1csc(=S)n1C(=O)c1ccccc1)c1ccccc1 | 40µM* | 3µM* | -11% | 3.2µM* | u
Cc1cccc(NC(=O)c2ccc(S(=O)(=O)N3CCCCC3C)cc2)n1 (configuration not stated) | x | -8% | x | x | x
O=C(CSc1nnc2c(n1)[nH]c1ccccc12)Nc1cccc(S(=O)(=O)N2CCOCC2)c1 | 79µM* | -25% | u | x | 0%
Cc1cccc(NC(=S)NNC(=O)COc2ccc(Cl)cc2Cl)c1 | u | -13% | 2.8µM* | 6.3µM* | 4.5µM*
CC(/C=C/c1ccco1)=N\NC(=O)c1cc(Cl)ccc1O | 1% | u | u | -8% | 8.9µM*
